Our source for the outcome and AC50 values is PubChem BioAssay (EPA / NIEHS).

Broadly, the AC50 is the midpoint of the concentration-response curve, whichever way the signal moves.

Calls of active or inactive are those of the source. Rule for the calls: active = hit-call score of the fitted dose curve at least 0.9, where 1 is the maximum; inactive = score below 0.9.

Chain of Nuclear factor NF-kappa-B p105 subunit (Homo sapiens) (P19838 whole entry, looked up): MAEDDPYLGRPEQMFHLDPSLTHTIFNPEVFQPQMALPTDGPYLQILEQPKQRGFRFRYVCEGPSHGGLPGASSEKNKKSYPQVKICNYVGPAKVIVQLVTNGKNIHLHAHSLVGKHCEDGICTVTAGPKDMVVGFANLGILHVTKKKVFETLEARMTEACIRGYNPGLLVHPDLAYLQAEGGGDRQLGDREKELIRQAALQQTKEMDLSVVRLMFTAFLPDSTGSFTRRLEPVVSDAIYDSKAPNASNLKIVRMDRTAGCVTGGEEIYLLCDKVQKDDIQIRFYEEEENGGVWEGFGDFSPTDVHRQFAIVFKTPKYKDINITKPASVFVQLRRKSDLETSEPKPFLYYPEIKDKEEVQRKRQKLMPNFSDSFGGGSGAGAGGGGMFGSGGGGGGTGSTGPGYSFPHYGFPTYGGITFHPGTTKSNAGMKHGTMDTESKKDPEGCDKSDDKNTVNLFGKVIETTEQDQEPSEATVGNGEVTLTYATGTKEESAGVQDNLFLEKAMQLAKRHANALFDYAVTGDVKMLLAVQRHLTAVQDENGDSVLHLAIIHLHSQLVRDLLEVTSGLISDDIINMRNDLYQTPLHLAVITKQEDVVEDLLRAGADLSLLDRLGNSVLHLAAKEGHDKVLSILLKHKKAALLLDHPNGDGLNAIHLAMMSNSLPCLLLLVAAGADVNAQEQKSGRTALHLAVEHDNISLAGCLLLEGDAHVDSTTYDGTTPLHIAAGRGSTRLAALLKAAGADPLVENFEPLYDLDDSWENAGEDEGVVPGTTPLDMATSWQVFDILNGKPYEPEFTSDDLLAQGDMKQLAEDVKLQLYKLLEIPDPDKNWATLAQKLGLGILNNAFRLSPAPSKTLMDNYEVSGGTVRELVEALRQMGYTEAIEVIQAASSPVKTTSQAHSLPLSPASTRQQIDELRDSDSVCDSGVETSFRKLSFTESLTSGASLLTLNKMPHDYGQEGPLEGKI

Read-out in this test: Nuclear factor NF-kappa-B p105 subunit (Homo sapiens) (UniProt P19838)
Nature of the test: LTEA_HepaRG_NFKB1: Life Technologies and Expression Analysis (LTEA) Assay for Nuclear Factor Kappa B Subunit 1 (NFKB1) using HepaRG (AID 2283521).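 For outcome: TaqMan qRT-PCR transcript normalised to ACTB GAPDH and POLR2A housekeeping genes.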 The following applies: mRNA level, 48 h; actives raise or lower the signal. The method, then:
LTEA_HepaRG is a cell based, multiplexed-readout assay that uses HepaRG, a human liver cell line, with measurements taken at 48 hours after chemical dosing on a 96-well plate.LTEA_HepaRG_NFKB1 is one of 102 assay component(s) measured in the LTEA HepaRG cell culture assay. It is a marker of Cell proliferation, survival, death.Data from the assay component LTEA_HepaRG_NFKB1 was analyzed into 1 endpoint. This assay endpoint, LTEA_HepaRG_NFKB1, was analyzed with bidirectional fitting relative to DMSO as the negative control and baseline of activity. Using a type of inducible reporter, measures of mRNA induction for gain or loss-of-signal activity can be used to understand regulation of transcription factor activity. To generalize the intended target to other relatable targets, this assay endpoint is annotated to the dna binding intended target family, where the subfamily is NF-kappa B.
A total of 1060 chemcials from the ToxCast library were tested in eight-point concentration-response experiments. Cell culture and cytotoxicity assays were conducted at Thermo Fisher Scientific's Custom Services facility (Madison, WI). A single lot of human HepaRG cells (Thermo Fisher Scientific, Frederick, MD) was used for the cell culture experiments. 96-well format collagen type I coated plates of human HepaRG cells were prepared using established methods. Briefly, cryopreserved HepaRG cells were thawed, plated at a density of approximately 100,000 cells/well in HepaRG Thaw, Plate, and General Purpose media (HPRG770, Thermo Fisher Scientific), and incubated for 48 hours. 0.5% DMSO was selected as vehicle control to balance the requisite need of DMSO in HepaRG cultures to maintain differentiation (for example, baseline metabolism, proportions of hepatocytes vs. cholangiocytes), while enabling further hepatic receptor pathway activation (for example, PXR and CAR) in response to chemical exposure. 48 hours after plating, the culture medium was replaced with HepaRG Serum-Free Incudtion Media. Cells were exposed to each test chemical in duplicate and maintained in CO2 incubators for another 48 hours. Chemical plates were thawed to room temperature and 200x concentrations of treatment groups were prepared. 8-point conentration-reponse curves were made with the highest exposure at 100 uM, followed by half-log dilutions, all in 0.5% DMSO. Each test plate contained variouse controls, induction positive controls (1mM phenobarbital), cytotoxicity positive controls ([…] aflatoxin B1), vehicle controls (0.5% DMSO), and total lysis controls (0.5% DMSO). Cell morphology images were taken using an Essen IncuCyte FLR automated microscope, with six 96-well plates imaged in about 24 minutes. Images were captured and exported and JPEG files. Spent culture media was transfered to black-well plates for the LDH assay, and remaining media was sorted at -80 C for later use. Cells were treated with RLT buffer and frozen until shipped for gene expression analysis. Total RNA was isolated from the cell suspension in 75 uL of Buffer RLT (Qiagen, Germantown, MD 20874) by Quintiles/Expression Analysis (Durham, NC) using a custom isolation procedure. Total RNA from each plate well was transferred to a preamplification plate. Fluidigm's 96.96 Dynamic ArrayTM (Fluidigm, Amsterdam, the Netherlands) technology was used for gene expression analyses by quantitative reverse transcription polymerase chain reaction (qRT-PCR, performed by Quintiles/Expression Analysis, Durham, NC)89. Standard TaqManTM Assays (Applied Biosystems/ThermoFisher Scientific, Foster City, CA) were used to assess the expression of 93 genes selected based on their selectivity and sensitivity to important hepatic receptors known to be modulated by environmental chemicals; importance in human hepatocyte functionality; and hepatotoxicity. […]
`CC(C)(c1ccccc1)c1ccc(O)c(C(C)(C)c2ccccc2)c1`: the molecule was called inactive.

Take `CC12CC1(C)C(=O)N(c1cc(Cl)cc(Cl)c1)C2=O` (stereo unspecified): the result was inactive.

Turning to `CCOP(=S)(OCC)Oc1nc(Cl)c(Cl)cc1Cl`, the outcome was inactive.

As to `CC(C)(C)CC(C)(C)c1ccc(O)cc1`, the call was inactive.

Regarding `O=C(O)C(F)(F)C(F)(F)C(F)(F)C(F)(F)C(F)(F)C(F)(F)F`, the outcome was inactive.

For `O=C(Nc1ccc2[nH]ccc2c1)c1cc2cc(F)ccc2n1Cc1cccc(F)c1`, the result was inactive.

With `O=C(O)C(F)(F)C(F)(F)C(F)(F)C(F)(F)C(F)(F)C(F)(F)C(F)(F)C(F)(F)C(F)(F)C(F)(F)F`, the outcome was inactive.

As for `C=CC(=O)OCCCCCC(C)C`, the molecule was classed as inactive.

For `C=C(C)C(=O)[O][Sn]([CH2]CCC)([CH2]CCC)[CH2]CCC`, the AC50 was 94.9 µM (active).

For `CCN1CCC2(CC1)COc1cc3c(cc12)N(C(=O)c1ccc(-c2ccc(-c4nnc(C)o4)cc2C)cc1)CC3`, the AC50 is 46.8 µM (active).

As to `CCC(C)(C)c1ccc(O)c(C(C)(C)CC)c1`, the outcome was inactive.

As for `NC(=O)O`, the molecule was called inactive.

As for `CC(C)(C)c1cc(O)ccc1O`, the outcome was inactive.

For the molecule `C[C@@H]1C[C@@H]([C@H](O)CC2CC(=O)NC(=O)C2)C(=O)[C@@H](C)C1`, the AC50 is 17.6 µM (active).

Consider `CC(=O)[O][Hg][c]1ccccc1`, for which the AC50 is 23.2 µM (active).

Consider `Cc1ccccc1N`, for which the result was inactive.

Turning to `C[C@]12CCC(=O)C[C@@H]1CC[C@@H]1[C@@H]2CC[C@]2(C)[C@@H](O)CC[C@@H]12`, the molecule was called inactive.

As for `CCCCCCCCc1ccc(O)cc1`, the outcome was inactive.

For the molecule `CCOP(=S)(OCC)SCSP(=S)(OCC)OCC`, the result was inactive.

Consider `CN(C)N=O`, for which the result was inactive.

Take `O=[N+]([O-])c1ccc(O)c([N+](=O)[O-])c1`: the AC50 is 13 µM (active).

As to `O=c1[nH]c(=O)[nH]c(=O)[nH]1`, the call was inactive.

With `Cn1sc(Cl)cc1=O`, the result was inactive.

`CC(C)(OO)c1ccccc1`: the call was inactive.

Regarding `COc1cc(-c2ccc(N)c(OC)c2)ccc1N`, the result was inactive.

Take `O=C1C2(Cl)C3(Cl)C4(Cl)C(Cl)(Cl)C5(Cl)C3(Cl)C1(Cl)C5(Cl)C24Cl` (stereo unspecified): the molecule was classed as inactive.
